Read-out in assay [1]: Human Leukocyte Antigen - DR isotype (HLADR), HLA-DRA (gene 3122)
As to the kind of experiment: BSK_BE3C_HLADR: BioMAP Diversity Plus: BE3C Assay for Human Leukocyte Antigen - DR isotype (HLADR) Biomarker Activity (AID 2283032). Particulars: primary human bronchial epithelial cells; actives raise or lower the signal. The gist of the method: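 Primary human bronchial epithelial cells (BE3C); 24 h chemical exposure; HLA-DR by ELISA; bidirectional curve fit vs DMSO baseline.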

Read-out in assay [2]: Vascular cell adhesion molecule 1 (VCAM1), VCAM1 (gene 7412)
Briefly: BSK_4H_VCAM1: BioMAP Diversity Plus: 4H Assay for Vascular cell adhesion molecule 1 (VCAM1) Biomarker Activity (AID 2283033).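 On outcome: cell-surface VCAM-1 protein measured by ELISA.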 Particulars: primary human endothelial cells (HUVEC); actives raise or lower the signal. The gist of the method:
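HUVEC, 24 h post-dose; VCAM-1 by ELISA. Bidirectional curve fit vs DMSO baseline. Parallel SRB total-protein stain (0.1% SRB after 10% TCA fixation, 560 nm) for cytotoxicity.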

Read-out in assay [3]: Interferon-gamma inducible Protein 10 (IP10), CXCL10 (gene 3627)
Briefly: BSK_BE3C_IP10: BioMAP Diversity Plus: BE3C Assay for Interferon-gamma inducible Protein 10 (IP10) Biomarker Activity (AID 2283034). Particulars: primary human bronchial epithelial cells; actives raise or lower the signal. In outline:
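ELISA readout of IP-10 in BE3C system: primary human bronchial epithelial cells, 24 h post-dosing; bidirectional curve fit vs DMSO baseline.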

Read-out in assay [4]: Monokine induced gamma interferon (MIG), CXCL9 (gene 4283)
As to the kind of experiment: BSK_BE3C_MIG: BioMAP Diversity Plus: BE3C Assay for Monokine induced gamma interferon (MIG) Biomarker Activity (AID 2283035).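 On outcome: MIG protein measured by ELISA in BE3C cultures after 24 h of dosing.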 Particulars: primary human bronchial epithelial cells; actives raise or lower the signal. The gist of the method: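 Dose cells (human primary bronchial epithelial), incubate 24 h, quantify MIG by ELISA, then fit concentration–response in both directions relative to DMSO control.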

Read-out in assay [5]: Transforming growth factor beta 1 (TGFb1), TGFB1 (gene 7040)
Briefly: BSK_BE3C_TGFb1: BioMAP Diversity Plus: BE3C Assay for Transforming growth factor beta 1 (TGFb1) Biomarker Activity (AID 2283036;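 on outcome: TGF-b1 protein level measured by ELISA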). Particulars: primary human bronchial epithelial cells; actives raise or lower the signal. The gist of the method: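 Read-out: ELISA for TGF-b1 in primary human bronchial epithelial cultures, 24 h post-dose. Bidirectional curve fitting vs DMSO control; gain or loss of signal both scored.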

Read-out in assay [6]: Plasminogen activator inhibitor-1 (PAI1), SERPINE1 (gene 5054)
As to the kind of experiment: BSK_BE3C_PAI1: BioMAP Diversity Plus: BE3C Assay for Plasminogen activator inhibitor-1 (PAI1) Biomarker Activity (AID 2283037). Particulars: primary human bronchial epithelial cells; actives raise or lower the signal. In outline: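 ELISA read-out of PAI-1 from human bronchial epithelial primary cells, 24 h post-dosing; bidirectional curve fit vs DMSO baseline, gain or loss of signal scored.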

Read-out in assay [7]: urokinase plasminogen activator (uPA), PLAU (gene 5328)
As to the kind of experiment: BSK_BE3C_uPA: BioMAP Diversity Plus: BE3C Assay for urokinase plasminogen activator (uPA) Biomarker Activity (AID 2283038).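 On outcome: uPA protein level quantified by ELISA in cell cultures; uPA read one day after compound addition.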 Particulars: primary human bronchial epithelial cells; actives raise or lower the signal. The gist of the method:
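Bronchial epithelial cells (human, primary); chemical 24 h; uPA by ELISA; bidirectional fit vs DMSO. SRB (0.1%, after 10% TCA fixation, 560 nm) in parallel cultures for cytotoxicity.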

Read-out in assay [8]: Urokinase-type plasminogen activator receptor (uPAR), PLAUR (gene 5329)
Briefly: BSK_BE3C_uPAR: BioMAP Diversity Plus: BE3C Assay for Urokinase-type plasminogen activator receptor (uPAR) Biomarker Activity (AID 2283039).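 On outcome: uPAR protein level measured by ELISA on the cells; cells exposed to compound for one day before measurement.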 Particulars: primary human bronchial epithelial cells; actives raise or lower the signal. The gist of the method:
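ELISA readout of uPAR on human lung primary bronchial epithelial cells, 24 h post-dosing. Bidirectional curve fit relative to DMSO vehicle baseline; gain or loss of signal both scored.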

Read-out in assay [9]: Interleukin-6 (IL6), IL6 (gene 3569)
Briefly: BSK_CASM3C_IL6: BioMAP Diversity Plus: CASM3C Assay for Interleukin-6 (IL6) Biomarker Activity for (AID 2283040). Particulars: primary human coronary artery smooth muscle cells; actives raise or lower the signal.

Read-out in assay [10]: Tissue plasminogen activator (tPA), PLAT (gene 5327)
As to the kind of experiment: BSK_BE3C_tPA: BioMAP Diversity Plus: BE3C Assay for Tissue plasminogen activator (tPA) Biomarker Activity (AID 2283041).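 On outcome: tPA level quantified by ELISA one day after compound addition.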 Particulars: primary human bronchial epithelial cells; actives raise or lower the signal. In outline: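 ELISA read-out of tPA on human primary bronchial epithelial cells, 24 h post-dosing; bidirectional fit vs DMSO negative control/baseline.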

A word on the AC50: it is the concentration giving half of the maximal activity seen.

The source made the active and inactive calls. How the source made its calls: active means hit-call score of the fitted dose curve at least 0.9, where 1 is the maximum; inactive means score below 0.9.

For `NC=O`, the outcome in assay [1], in assay [2], in assay [3], in assay [4], in assay [5] and in assay [6] was inactive. For the same molecule, the result in assay [7], in [8], in assay [9] and in assay [10] was inactive.

Turning to `CC1=C(C)S(=O)(=O)CCS1(=O)=O`, the outcome in assay [1], in assay [2], in assay [3], in assay [4], in assay [5] and in assay [6] was inactive. Also, the outcome in assay [7], in assay [8], in assay [9] and in assay [10] was inactive.

In the case of `CCCC[C@H]1CN(CC2CCOCC2)C(=O)OC12CCN(C1(C)CCN(C(=O)c3c(C)ncnc3C)CC1)CC2`, the outcome in [1], in assay [2], in [3], in [4], in [5] and in assay [6] was inactive. The outcome in assay [7], in assay [8], in assay [9] and in [10] was inactive.

With `CCCCCCCCCCCCCCOS(=O)(=O)O`, the AC50 is 20 µM (active) in assay [1]; 20 µM (active) in [2]; 17.4 µM (active) in [3]; 34.2 µM (active) in assay [4]; 30.5 µM (active) in assay [5]; 20 µM (active) in assay [6]. Also, the AC50 in assay [7] was 28.6 µM (active); in [8], 16.1 µM (active); in [10], 18.8 µM (active). Moreover, the outcome in [9] was inactive.

`CC(=O)S[C@H](C(=O)N[C@H]1Cc2ccccc2[C@H]2CCC[C@@H](C(=O)O)N2C1=O)C(C)C`: the outcome in [1], in assay [2], in [3], in assay [4], in [5] and in assay [6] was inactive. In addition, the result in assay [7], in [8], in assay [9] and in [10] was inactive.

As to `COC(=O)CCCC(=O)OC`, the result in assay [1], in assay [2], in [3], in assay [4], in assay [5] and in assay [6] was inactive. The result in assay [7], in assay [8], in [9] and in [10] was inactive.

As to `CC(C)c1cccc(C(C)C)c1`, the outcome in assay [1], in assay [2], in [3], in [4], in assay [5] and in assay [6] was inactive. Also, the result in assay [7], in assay [8], in assay [9] and in [10] was inactive.

As for `OCC(O)CO`, the outcome in [1], in assay [2], in assay [3], in assay [4], in [5] and in assay [6] was inactive. The outcome in assay [7], in assay [8], in assay [9] and in [10] was inactive.

As for `CCN(CC)CCOc1ccc(C(=C(Cl)c2ccccc2)c2ccccc2)cc1`, the AC50 in assay [1] is 15.2 µM (active); in [2], 11.6 µM (active); in assay [3], 15.3 µM (active); in assay [4], 25.7 µM (active); in [5], 16.1 µM (active); in [6] it was 26.1 µM (active). For the same molecule, the half-maximal activity concentration (AC50) is 26 µM (active) in assay [7], 26.3 µM (active) in assay [8], 31.6 µM (active) in [9] and 11.1 µM (active) in [10].

Turning to `CC(=O)O[C@]1(C(C)=O)CC[C@H]2[C@@H]3C=C(Cl)C4=CC(=O)[C@@H]5C[C@@H]5[C@]4(C)[C@H]3CC[C@@]21C`, the AC50 is 19.3 µM (active) in assay [1]; 33.4 µM (active) in assay [3]; 31 µM (active) in assay [4]; 31.5 µM (active) in assay [5]; 20 µM (active) in assay [6]; 38.2 µM (active) in assay [7]. For the same molecule, the concentration at half-maximal activity (AC50) was 32.4 µM (active) in assay [8] and 34.9 µM (active) in assay [10]. The result in assay [2] and in assay [9] was inactive.

Consider `C/C=C/C=C/C(=O)O`, for which the outcome in assay [1], in [2], in assay [3], in assay [4], in assay [5] and in assay [6] was inactive. The result in assay [7], in assay [8], in [9] and in assay [10] was inactive.

For the molecule `NC(=Nc1ccccc1)Nc1ccccc1`, the result in assay [1], in assay [2], in assay [3], in [4], in assay [5] and in assay [6] was inactive. Besides, the outcome in assay [7], in assay [8], in assay [9] and in assay [10] was inactive.

`O=C(O)CN(CC(=O)O)CC(=O)O`: the result in assay [1], in assay [2], in assay [3], in assay [4], in [5] and in assay [6] was inactive. In addition, the outcome in assay [7], in [8], in assay [9] and in assay [10] was inactive.

As to `Cc1c(C)c2c(c(C)c1O)CCC(C)(COc1ccc(CC3SC(=O)NC3=O)cc1)O2` (stereo not given), the half-maximal activity concentration (AC50) was 15.2 µM (active) in assay [1]; 31.8 µM (active) in assay [2]; 14.2 µM (active) in assay [3]; 31.8 µM (active) in [4]; 26.2 µM (active) in assay [5]; 14.7 µM (active) in assay [6]. For the same molecule, the concentration at half-maximal activity (AC50) is 15.3 µM (active) in [7], 29.6 µM (active) in [8] and 9.19 µM (active) in assay [10]. In assay [9], the outcome was inactive.

Regarding `CC(COCC(C)OC(=O)c1ccccc1)OC(=O)c1ccccc1` (stereo not given), the result in assay [1], in assay [2], in assay [3], in [4], in assay [5] and in assay [6] was inactive. Also, the outcome in [7], in assay [8], in assay [9] and in [10] was inactive.

As for `CC1(C)C(=O)NC(=O)N1CO`, the outcome in [1], in assay [2], in [3], in [4], in assay [5] and in assay [6] was inactive. Further, the outcome in assay [7], in [8], in [9] and in [10] was inactive.

In the case of `CN(C)CCCN(C)CCCN(C)C`, the result in assay [1], in [2], in [3], in assay [4], in assay [5] and in assay [6] was inactive. Also, the outcome in assay [7], in [8], in assay [9] and in [10] was inactive.

As to `CC(C)OC(=O)C(C)(C)Oc1ccc(C(=O)c2ccc(Cl)cc2)cc1`, the result in assay [1], in [3], in assay [4], in [5], in assay [6] and in assay [7] was inactive. For the same molecule, the outcome in assay [8], in assay [9] and in assay [10] was inactive. Also, the AC50 in assay [2] was 17 µM (active).

`CC(N)=O`: the outcome in assay [1], in assay [2], in assay [3], in [4], in [5] and in assay [6] was inactive. Moreover, the result in assay [7], in assay [8], in assay [9] and in assay [10] was inactive.

In the case of `CCCCCCCCCC[N+](C)(C)[O-]`, the outcome in assay [1], in assay [2], in assay [3], in assay [4], in assay [5] and in [6] was inactive. Further, the outcome in [7], in [8], in assay [9] and in assay [10] was inactive.

`O=C(O)c1cccnc1`: the outcome in assay [1], in assay [2], in assay [3], in [4], in assay [5] and in assay [6] was inactive. Moreover, the result in assay [7], in [8], in assay [9] and in [10] was inactive.

Take `CN(C)C(=O)NC1(c2ccccc2)CCN(CCC[C@]2(c3ccc(Cl)c(Cl)c3)CCCN(C(=O)c3ccccc3)C2)CC1`: the outcome in assay [1], in [2], in [3], in [4], in [5] and in [6] was inactive. The result in assay [7], in assay [8], in [9] and in assay [10] was inactive.

Source of the values: PubChem BioAssay (EPA / NIEHS).
